Experimental data published in PubChem BioAssay AID1463 (National Center for Advancing Translational Sciences (NCATS), 2008).
Out of some 280,000 compounds screened, about 2,600 (0.93%) were called active. Where a call stands in place of a potency, no number is given. Inconclusive results (about 8%) are left out. Calls come from the whole dose curve; as a rule, active = well fitted curve in the direction sought with a large enough effect; inconclusive = small, poorly fitted or top-dose-only effect; inactive = flat fitted curve, though single readings scatter. Only a selection was taken, and actives are over-represented in it overall.

Experiment: Counterscreen qHTS for Inhibitors of Tau Fibril Formation, Fluorescence Polarization; note: nearly all actives have a fitted effect of over 55% in size
Conditions: tau K18 P301L Alexa594 fluorescence, heparin fibrillization; series mostly up to 57.7 µM
Procedure, shortened: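 Human tau K18 P301L (15 uM unlabeled, 0.24 uM Alexa 594-labeled) in 100 mM sodium acetate pH 7 with 20 uM heparin, 6 hr at 37 C. ThT 30 uM added, 1 hr ambient; Alexa 594 FP and total fluorescence read at 555/632 nm.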
Potency is the fitted concentration of half-maximal effect; tags give direction and shape of the fitted curve or compound fluorescence and quenching.

SMILES | Potency
COc1ccc(-c2c(C)cc3oc(=O)cc(-c4ccccc4)c3c2C)cc1OC | inactive
COc1ccccc1CNC(=O)c1ccc(-n2c(C)cc3c2CCCC3)cc1 | inactive
COc1ccc(Cl)cc1NC(=O)c1sc2nc3c(cc2c1N)CN(C)CC3 | 10 µM [quencher] (active)
CCOC(=O)C1CCCN(C(=O)c2ccc3c(c2)sc2nc(-c4ccc(CC)cc4)cn23)C1 (stereo not given) | inactive
CCc1ccc(NC(=O)c2cnc3c(-c4ccccc4)c(C)nn3c2C)cc1 | inactive
Cn1c(C(=O)N2CCC(C(=O)N3CCN(c4ccccc4)CC3)CC2)cc2sccc21 | inactive
O=C(CC(c1cccs1)N1Cc2ccccc2C1=O)Nc1ccc(F)cc1F (stereo not given) | inactive
CSc1nc(-c2ccccc2)nc(C(Cl)Cl)n1 | inactive
CN1CCN(c2ccc(S(=O)(=O)Nc3ccccc3)cc2[N+](=O)[O-])CC1 | inactive
CCOc1ccc(N(Cc2ccccc2)C(=O)c2nc(S(C)(=O)=O)ncc2Cl)cc1 | inactive
Cc1cc(Nc2ccccc2)n(CCC#N)n1 | inactive
COc1ccc(C)cc1-n1c(-c2ccc(C)cc2)cc2c1CC(C)(C)CC2=O | inactive
COc1ccc(Cl)cc1NC(=O)c1oc(C)nc1C | inactive
CCC(=O)Nc1ccc2c(c1)nc(CCN1CCN(C)CC1)n2C | inactive
O=C(CN1CCN(c2ccc(O)cc2)CC1)Nc1cc(S(=O)(=O)N2CCOCC2)ccc1Cl | inactive
CCOc1ccc(-n2c(SCC(=O)NCc3ccccc3)nc3n[nH]c(C)c3c2=N)cc1 | inactive
Cc1cccc(-n2ncc(C(=O)N3CCN(c4ccc(Cl)cc4)CC3)c2C2CCN(C(=O)OC(C)(C)C)CC2)c1 | inactive
CCC1CCCCN1C(=O)Cn1c(=O)n(CCCCCC(=O)NCc2ccccc2)c(=O)c2sccc21 (stereo not given) | inactive
Cc1cccc(-n2ccnc2SCC(=O)Nc2cc(C(F)(F)F)ccc2Cl)c1 | inactive
O=[N+]([O-])c1ccccc1NCc1ccc(Cl)cc1 | inactive
COCCNC(=O)Nc1ccc2nc(-c3ccco3)c(-c3ccco3)nc2c1 | 8.91 µM [quencher] (active)
CSc1nc(-c2ccccc2Cl)nc2c1Cc1c(CO)cnc(C)c1O2 | inactive
Cc1ccccc1NC(=S)NNC(=O)c1cccc(Br)c1 | inactive
CCCn1c2ccccc2c2cnn(CC(=O)N(CC)c3cc(C)ccc3C)c(=O)c21 | inactive

SMILES | Potency
C=CCCC(=O)Nc1nc(C)c(-c2csc(Nc3ccc(Cl)cc3)n2)s1 | 12.6 µM [quencher] (active)
Cc1cc(C)cc(NC(=S)NCCc2c[nH]c3ccccc23)c1 | 15.8 µM [quencher] (active)
COc1ccc(/C=N/NC(=O)c2cccc(C(F)(F)F)c2)cc1 | inactive
CCc1c(C)nc2c(-c3ccccc3)c(C)nn2c1Nc1ccc(NC(C)=O)cc1 | 17.8 µM [quencher] (active)
CCSC1=C(C#N)C(=O)n2c1cc1c2CCCC1 | 31.6 µM [quencher] (active)
Cc1ccccc1Nc1nn2c(=O)c3ccc(C(=O)NCCc4ccc(Cl)cc4)cc3nc2s1 | inactive
CCOC(=O)C1=C(C)NC(=O)NC1c1ccccc1 (stereo not given) | inactive
Oc1ccc(/C=N/NC2=NCCCCC2)c(O)c1 | inactive
CCOc1ccc2nc(NC(=O)CSc3nc4c(c(=O)n(C)c(=O)n4C)n3CC)sc2c1 | inactive
COc1ccc2nc(Nc3nc(-c4ccncc4)cs3)sc2c1 | 17.8 µM [quencher] (active)
CCOc1ccccc1NC(=O)CN1CCCN(Cc2cccc(Cl)c2)S1(=O)=O | inactive
CCc1ccccc1NS(=O)(=O)c1ccc2nc(-c3ccccc3)[nH]c2c1 | inactive
O=C(N/N=C/c1sc(N2CCCCC2)nc1-c1cccs1)c1cccnc1 | 15.8 µM [quencher] (active)
CCOC(=O)c1c(NC(=O)C(C)Sc2c[nH]c3ccccc23)sc2c1CCC2 (stereo not given) | 7.94 µM [quencher] (active)
COc1ccc(CNc2nc(-c3ccc(Cl)cc3)nn2C(=O)c2ccccc2)cc1 | inactive
COc1ccc(CNC(=O)CCCn2nc(C)c([N+](=O)[O-])c2C)cc1 | inactive
COc1ccc(/C=N/Nc2ncnc3sc4c(c23)CCCC4)cc1O | 14.1 µM [quencher] (active)
O=C(CC1N=C2c3ccccc3N=C(SCc3cccc(Cl)c3)N2C1=O)NCc1ccc2c(c1)OCO2 (stereo not given) | inactive
Cc1ccc(C)c(N2CCN(C(=O)C3CCC(CNS(=O)(=O)c4cccs4)CC3)CC2)c1 (stereo not given) | inactive
CC1CCN(CCC(=O)Nc2ccccc2)CC1 | inactive
CN(c1ccccc1)c1nc(N)c([N+](=O)[O-])c(NCc2ccco2)n1 | inactive
CC(C)c1ccc(S(=O)(=O)Nc2ccc(O)c(Sc3nc4ccccc4s3)c2)cc1 | 14.1 µM [quencher] (active)
O=C(Nc1ccc(S(=O)(=O)N2CCC(c3nc4ccccc4s3)CC2)cc1)c1ccccc1F | inactive
O=C(CCCN1C(=O)/C(=C/c2ccccc2)SC1=S)Nc1ccc(O)cc1 | 25.1 µM [quencher] (active)

SMILES | Potency
COc1ccc(Nc2ncnc3sc(-c4ccccc4)cc23)c(OC)c1 | 14.1 µM [quencher] (active)
CN(c1ccc(OCC(=O)OCC(=O)Nc2cccc([N+](=O)[O-])c2)cc1)S(=O)(=O)c1ccc(F)cc1 | 10 µM [quencher] (active)
COc1ccc(Nc2nc(Cl)nc(NCc3ccco3)n2)cc1 | inactive
O=C(CN1C(=O)COc2ccc(S(=O)(=O)N3CCOCC3)cc21)N1CCN(c2cccc(Cl)c2)CC1 | inactive
COc1ccccc1NC(=O)CSC1=Nc2ccccc2C2=NC(CC(=O)NCc3cccs3)C(=O)N12 (stereo not given) | inactive
Cc1cccc(Cn2c(CN3CCC(C(=O)NCc4ccccc4Cl)CC3)cc3ccccc32)c1 | inactive
COc1ccc(Nc2ncc(C(=O)Nc3cc(C)ccc3OC)c3ccccc23)cc1 | 3.55 µM [quencher] (active)
COC(=O)CSc1nccc(-c2cccs2)n1 | inactive
COc1ccc2[nH]cc(CCNc3ncnc4ccc(-c5ccccc5CN(C)C)cc34)c2c1 | inactive
CCc1ccc(C2C(C(=O)Nc3ccccc3)=C(C)Nc3c(C(=O)Nc4ccc(C)cc4)cnn32)cc1 (stereo not given) | inactive
CC(=O)N1CCCc2cc(S(=O)(=O)N3CCC(C(=O)NCc4ccc(F)cc4)CC3)ccc21 | inactive
COc1ccc(/C=C/C(=O)Nc2ccc3c(c2)OCCO3)cc1OC | inactive
CC(=O)NCCc1nc2cc(NC(=O)c3ccccc3)ccc2n1C | inactive
Clc1ccc(Nc2ncnc3c2nnn3Cc2ccccc2)cc1 | inactive
CC(CCCc1ccccc1)NC(=O)c1nn(-c2ccc(Cl)cc2)nc1CO (stereo not given) | inactive
Oc1ccc(/C=N/Nc2nc(-c3ccccc3F)nc3ccccc23)c(O)c1 | 5.01 µM [quencher] (active)
O=C(N/N=C/c1ccccn1)c1cccnc1 | inactive
CCOc1ccc(-c2nc(N)ncc2-c2ccccc2OC)c(O)c1 | inactive
Nc1ccc(N=Nc2ccccc2Cl)c(N)n1 | 15.8 µM [quencher] (active)
N#C/C(=C/c1ccc(-c2ccccc2[N+](=O)[O-])o1)C(=O)NCCN1CCCCC1 | inactive
CCN(C(=O)CSc1nnc(C)n2c1cc1occc12)c1ccccc1 | inactive
CCOC(=O)N1CCN(CCC(=O)Nc2cc(OC)ccc2OC)CC1 | inactive
CCc1ccc(S(=O)(=O)Nc2cc3c(C(=O)OCc4ccccc4)c(C)oc3c3ccccc23)cc1 | inactive
COc1cccc2sc(Nc3nc(C)c(C(C)=O)s3)nc12 | inactive

SMILES | Potency
Cc1ccc(C)c(CNC(=O)c2cc3ccccn3n2)c1 | inactive
Cc1cccc(NC(=O)CSc2ncc(-c3ccccc3)[nH]2)c1C | inactive
COc1ccc(OC)c(CNC(=O)c2c3c(nc4ccccc24)C(=O)N(C2CCCCC2)C3)c1 | inactive
COc1ccc(NC(=O)c2sc(N)nc2-c2ccccc2)cc1 | inactive
CCN(C(=O)Cn1cnc2sc(C)c(S(=O)(=O)N3CCN(c4ncccn4)CC3)c2c1=O)c1ccccc1F | inactive
COc1ccc(/C=N/NC(=O)Nc2ccc3nsnc3c2)c(OC)c1 | inactive
Fc1cc(F)c2nc(Nc3nc4c(F)cccc4s3)sc2c1 | inactive
O=[N+]([O-])c1cc(Cl)cc(/C=N/NC(=S)Nc2cc(S(=O)(=O)N3CCOCC3)ccc2Cl)c1O | 8.91 µM [quencher] (active)
O=C(Cc1ccccc1)NCc1ccc(F)cc1 | inactive
COc1ccc(Nc2ncnc3ccc(OC)cc23)cc1 | inactive
CCOC(=O)c1c(NC(C)=O)c2c3c(sc2n1Cc1c(C)cc(C)cc1C)CCCC3 | inactive
CCOC(=O)C1=C(C)NC(SC)=NC1c1ccccc1 (stereo not given) | inactive
CCOC(=O)c1c(C)oc2nc(C)nc(N3CCN(c4ccc(OC)cc4)CC3)c12 | inactive
Cc1oc(-c2ccccc2)nc1Cn1c(SCc2cccc(C(F)(F)F)c2)nc2cccnc21 | inactive
Nc1ccc(Nc2ccccc2)cc1 | 14.1 µM [quencher] (active)
Nc1cccc(-c2cc(-c3ccccc3)nc(-c3cccc(N)c3)n2)c1 | 2.51 µM [quencher] (active)
Cc1cc(Nc2ccccc2)nc(N)n1 | inactive
COc1ccc(NC(=O)CCN2C(=O)/C(=C/c3ccc4c(c3)OCO4)SC2=S)cc1 | inactive
O=C(Nc1cccc(C(F)(F)F)c1)c1cnccn1 | inactive
CCN(CC)CC(=O)c1c[nH]c2ccc(OC)cc12 | inactive
CCCN(C(=O)Cn1ncc2c([nH]c3ccc(C)cc32)c1=O)c1ccccc1C | inactive
Cc1ccc(/C=C(\C#N)C(=O)Nc2cc(C)ccc2C)cc1 | inactive
Clc1ccc(Nc2nc(-c3cccs3)cs2)nc1 | 14.1 µM [quencher] (active)
